Results published in the supplement of paper PMC6555819.

Key:
Test in all cases: PBM binding z-score (relative to random genomic background probes); higher = stronger binding; sequences stand for … in GC…GCGATTGACAGCGTAGAATGAAGG
[1] = system: FXR:RXRa (NR concentration 270 nM, RXRa partner concentration 90 nM)
Method in brief: (§1)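 Antibodies against each partner of ligand-free nuclear receptor dimers (one per run) detected binding on custom Agilent 4×180K protein-binding microarrays after 1 h incubation. The double-stranded probes had 34-nt variable regions carrying direct-repeat seeds, single-nucleotide variants, half-site ablations and random human genomic background sequences. Binding z-scores, from regression-normalized fluorescence, use the random background probes as reference.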

[2] = system: LXRa:RXRa (NR concentration 270 nM, RXRa partner concentration 90 nM)
Method in brief: as §1

[3] = system: LXRa homodimer (NR concentration 270 nM)
Method in brief: as §1

[4] = system: LXRb:RXRa (NR concentration 270 nM, RXRa partner concentration 90 nM)
Method in brief: as §1

[5] = system: LXRb homodimer (NR concentration 270 nM)
Method in brief: as §1

[6] = system: PPARa:RXRa (NR concentration 270 nM, RXRa partner concentration 90 nM)
Method in brief: as §1

[7] = system: PPARg:RXRa (NR concentration 180 nM, RXRa partner concentration 90 nM)
Method in brief: as §1

[8] = system: PPARg:RXRa 270nM:90nM, anti-RXR (NR concentration 270 nM, RXRa partner concentration 90 nM)
Method in brief: as §1

[9] = system: PPARg:RXRa 30nM:10nM, anti-RXR (NR concentration 30 nM, RXRa partner concentration 10 nM)
Method in brief: as §1

[10] = system: PPARg:RXRa 90nM:30nM, anti-RXR (NR concentration 90 nM, RXRa partner concentration 30 nM)
Method in brief: as §1

[11] = system: PPARg:RXRa DBDmut IVT, anti-RXR (DBD mutation: RXRa K156A/R161A, NR concentration 270 nM, RXRa partner concentration 90 nM)
Method in brief: as §1

[12] = system: PPARg:RXRa IVT, anti-PPARg (NR concentration 270 nM, RXRa partner concentration 90 nM)
Method in brief: as §1

[13] = system: PPARg DBDmut:RXRa IVT, anti-PPARg (DBD mutation: PPARg1 K132A/R137A, NR concentration 270 nM, RXRa partner concentration 90 nM)
Method in brief: as §1

[14] = system: PPARg DBDmut IVT, anti-PPARg (DBD mutation: PPARg1 K132A/R137A, NR concentration 270 nM)
Method in brief: as §1

[15] = system: PPARg homodimer (NR concentration 180 nM)
Method in brief: as §1

[16] = system: PXR:RXRa (NR concentration 270 nM, RXRa partner concentration 90 nM)
Method in brief: as §1

[17] = system: PXR homodimer (NR concentration 270 nM)
Method in brief: as §1

[18] = system: RARa:RXR (NR concentration 270 nM, RXRa partner concentration 90 nM)
Method in brief: as §1

[19] = system: RARa homodimer (NR concentration 270 nM)
Method in brief: as §1

[20] = system: RARb:RXRa (NR concentration 270 nM, RXRa partner concentration 90 nM)
Method in brief: as §1

| Sequence | PBM binding z-score [1] | PBM binding z-score [2] | PBM binding z-score [3] | PBM binding z-score [4] | PBM binding z-score [5] | PBM binding z-score [6] | PBM binding z-score [7] | PBM binding z-score [8] | PBM binding z-score [9] | PBM binding z-score [10] | PBM binding z-score [11] | PBM binding z-score [12] | PBM binding z-score [13] | PBM binding z-score [14] | PBM binding z-score [15] | PBM binding z-score [16] | PBM binding z-score [17] | PBM binding z-score [18] | PBM binding z-score [19] | PBM binding z-score [20] |
| --- | --- | --- | --- | --- | --- | --- | --- | --- | --- | --- | --- | --- | --- | --- | --- | --- | --- | --- | --- | --- |
| TGATATAGGTAAACAGGTGAAAGTCCGTAAGTTA | 0.277 | 0.353 | 0.0822 | 0.388 | 0.0217 | 2.37 | 3.95 | 3.81 | 1.65 | 3.09 | 5.35 | 5.64 | 1.01 | 0.48 | 0.911 | 0.29 | 0.346 | 0.703 | 1.11 | 0.511 |
| GCGACTGGTGCATCAGCAGGTTACCATAACTTAA | -0.753 | -0.531 | -0.541 | -0.267 | -1.02 | -0.237 | -0.0578 | -0.215 | -0.641 | -0.986 | -0.556 | -0.572 | -1.07 | -0.356 | -0.496 | -0.248 | -0.653 | -0.046 | -1.22 | -0.228 |
| AGTCAAAGTTCATCTAGCTAACGTAAGATATGCT | 6.22 | 5.88 | 4.89 | 3.8 | 1.73 | 4.45 | 6.14 | 6.05 | 3.68 | 5.44 | 0.278 | 2.41 | 1.28 | 0.69 | 2.37 | 4.83 | 4.89 | 3.89 | 1.29 | 4.79 |
| TCTGCTAGGTCAGTTGATCAGCTAACGAGCTGCC | 0.721 | 0.672 | -0.553 | 0.169 | -0.0241 | 0.983 | 0.167 | 1.28 | 1.07 | 1.27 | 2.51 | 2.27 | 0.428 | -0.296 | -0.547 | 0.199 | -0.78 | 0.424 | -1.32 | 3 |
| GGAACGATGGCATTCGAGTTGATAGCATGGCGAT | -0.471 | -0.604 | -0.706 | -0.979 | -1.12 | -0.689 | 0.643 | -0.465 | -0.325 | -0.434 | -0.377 | -0.247 | -0.636 | -0.427 | -0.633 | -0.0726 | -0.789 | -0.647 | -0.81 | -0.501 |
| GATACAGGGTCAGCCAGAGGCCAGAGTATGGAAA | 4.61 | 2.94 | -0.284 | 2.56 | -0.975 | 4.69 | 4.13 | 3.7 | 0.98 | 2.28 | 1.1 | 2.63 | 0.315 | -0.142 | 2.32 | 3.4 | -0.204 | 4.58 | 0.402 | 4.19 |
| ACTCGGAGGACAAAGGACAGAGCTACGCCAGTGA | -0.12 | -0.373 | -0.502 | -0.866 | -0.449 | -0.215 | 1.23 | 1.16 | 0.109 | 0.942 | -0.0501 | -0.429 | -0.346 | -1.22 | -0.327 | -0.688 | -0.112 | -0.495 | -0.7 | 1.62 |
| CCTCGGAGGACTACAGGAGGTCAGAGCTGCCAGA | 0.709 | 3.27 | 2.29 | 1.62 | -0.728 | 1.8 | 0.238 | -0.104 | -0.885 | -0.225 | -0.516 | -0.34 | -1.03 | -2.28 | 0.985 | 2.04 | 0.121 | 2.24 | -0.496 | 1.93 |
| AGAACGAGGGCAATGAGTTGATAACACGGGTGGC | 0.198 | 0.102 | -0.716 | -0.182 | -0.584 | 1.28 | 1.84 | 0.983 | 0.0129 | 0.611 | 2.99 | 2.45 | -0.222 | 0.293 | -0.128 | 1.53 | 4.8 | 0.19 | -0.633 | 2.05 |
| ACTAGCAGGCCAGGTTTGGGTCACTCAAACAAAG | -0.191 | -0.164 | -0.504 | 0.269 | -0.651 | 0.985 | -0.123 | 0.025 | -0.537 | -0.199 | -0.173 | 0.446 | -0.511 | -0.687 | 0.235 | 0.351 | -0.166 | 1.17 | -0.279 | 1.32 |
| TCTTATAGATCAAAGGTTAAGAAAGCCGAAGCCT | 2.06 | 2.39 | 0.368 | 2.31 | -0.12 | 4.55 | 7.79 | 7.92 | 7.61 | 9.15 | 2.07 | 3.14 | 0.659 | 0.755 | 2.4 | 2.41 | 0.154 | 3.82 | 0.262 | 2.06 |
| AGAATGAGGTTACCAAAGATCAGCGAAACGCTTG | 1.92 | 6.09 | -0.342 | 3.38 | -0.405 | 3.24 | 2.63 | 2.59 | 0.865 | 1.64 | 4.05 | 3.33 | 1.77 | 0.58 | 0.597 | 1.32 | -0.226 | 2.13 | 0.0511 | 2.08 |
| TCTTGTAGATCAGAAGGTTAAGAAAGCTGGCCAA | 0.619 | 1.02 | 0.09 | 1.16 | -0.193 | 1.54 | 0.167 | 2.4 | 3.46 | 3.03 | 1.98 | 0.611 | 0.0732 | -0.22 | 0.201 | 0.61 | 0.0531 | 0.924 | 0.498 | 1.07 |
| TCTCGGAGGACACGAATGTCAGAGCTTTCCAGAG | 0.579 | -0.0398 | -0.547 | -0.175 | -0.958 | 0.22 | -0.0172 | 0.69 | 1.96 | 1.29 | 1.02 | -0.236 | -0.725 | -1.02 | -0.998 | -0.181 | -0.893 | -0.129 | -0.458 | 1.47 |
| CCTACTGGGCCAAGGTTATTGATCAGTCAAAGCA | 0.116 | 0.594 | -0.113 | 0.269 | -0.596 | 1.78 | 2.64 | 3.06 | 0.701 | 2.48 | 3.46 | 3.58 | -0.243 | -0.723 | 0.597 | 0.145 | -0.133 | 0.421 | -0.486 | 0.659 |
